Experimental data from PubChem BioAssay (Tox21).
Results filed as inconclusive are left out. Calls of active or inactive are those of the source. Unless noted, calls follow the shape of the full dose curve.

Key:
[1] = Nuclear factor erythroid 2-related factor 2/antioxidant responsive element (Nrf2/ARE) small molecule agonists: qHTS cell viability counter screen in human keratinocytes (AID 1919968; active = well fitted curve in the direction sought with a large enough effect in the repeat runs; an effect the other way counts as inactive or inconclusive; also: nearly all actives have a fitted effect of over 55% in size; also: potency is read from the fitted curve at half-maximal effect)
Summary of the method: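 Seed 1,500 KeratinoSens cells per well, then incubate 5 h at 37 C/5% CO2. Add compounds in DMSO and incubate 23 h. Add CellTiter-Fluor, wait 1 h and read fluorescence.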

[2] = Nuclear factor erythroid 2-related factor 2/antioxidant responsive element (Nrf2/ARE) small molecule agonists: luciferase reporter gene qHTS assay in human keratinocytes (AID 1919969); also: nearly all actives have a fitted effect of over 35% in size; also: potency is read from the fitted curve at half-maximal effect
[3] = molecular target: Gonadotropin-releasing hormone receptor (Homo sapiens) (UniProt P30968); test: Human gonadotropin-releasing hormone receptor (GnRHR) small molecule agonists, calcium flux assay in GnRHR-HEK293 cells (AID 1920063); also: nearly all actives have a fitted effect of over 35% in size
Summary of the method: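 Cells: HEK293 stably expressing human GnRHR. Steps: overnight (18 h) culture, 1 h calcium dye loading at 37 C, compound addition, kinetic fluorescence read at 480/540 nm. Each compound tested at 15 concentrations in triplicate.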

[4] = molecular target: KiSS-1 receptor (Homo sapiens) (UniProt Q969F8); test: Human kisspeptin (KISS1R) small molecule agonists, calcium flux assay in KISS1R-HEK293 cells (AID 1920064; active = well fitted curve in the direction sought with a large enough effect in the repeat runs; an effect the other way counts as inactive or inconclusive)
Summary of the method: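 Cells plated and incubated 18 h; dye added, 1 h at 37 C; compounds in DMSO pinned in; signal read at 480/540 nm every second for 3 min. Each compound tested at 15 concentrations in triplicate.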

[5] = G protein-coupled receptor (GPCR) small molecule agonists, calcium flux assay: HEK293 wild type cell line counter screen (AID 1920065)
Summary of the method: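 Counter-screen of the Tox21 10K library for non-specific calcium release: dye-loaded cells received compounds in DMSO and were monitored by kinetic fluorescence (480/540 nm, 3 min). Fifteen concentrations, run in triplicate.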

[6] = p53 small molecule agonists, cell-based qHTS assay with human liver microsomes: qHTS cell viability counter screen (AID 1963579); also: nearly all actives have a fitted effect of over 45% in size
Summary of the method: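 p53RE-bla cells, 4,000/well, dosed 5 hours after plating, with human liver microsomes (0.5 mg/mL final) plus NADPH (0.5 mg/mL final), 16 hours at 37 C. Viability read as CellTiter-Glo luminescence after 30 min at room temperature.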

[7] = p53 small molecule agonists, cell-based qHTS assay with rat liver microsomes: qHTS cell viability counter screen (AID 1963580); also: nearly all actives have a fitted effect of over 45% in size
Summary of the method: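 Intracellular ATP, by CellTiter-Glo luminescence, defines viability. HCT-116 p53RE-bla cells, 4,000 per well, were compound-treated in the presence of rat liver microsomes and NADPH for 16 h at 37 C.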

[8] = molecular target: 5-hydroxytryptamine receptor 2A (Homo sapiens) (UniProt P28223); test: 5-hydroxytryptamine receptor 2A (HTR2A) small molecule antagonists, cell-based qHTS assay (AID 1963586); also: nearly all actives have a fitted effect of over 45% in size
Summary of the method: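 Antagonist-mode intracellular calcium assay: DOI (4 nM) added after 5 min compound pre-incubation at room temperature to dye-loaded HTR2A-CHO cells. Fluorescence followed for 3 min, sampled every second.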

[9] = molecular target: Muscarinic acetylcholine receptor M1 (Homo sapiens) (UniProt P11229); test: Cholinergic receptor muscarinic 1 (CHRM1) small molecule antagonists, cell-based qHTS assay (AID 1963588); also: nearly all actives have a fitted effect of over 40% in size
Summary of the method: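 CHRM1-CHO calcium-flux assay, antagonist mode. Cells were seeded 18 h, dye-loaded 1 h at 37 C and given compound for 5 min at RT, then acetylcholine was added at 50nM. FDSS fluorescence was read 3 min; 15 concentrations, three runs.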

[10] = molecular target: Muscarinic acetylcholine receptor M1 (Homo sapiens) (UniProt P11229); test: Cholinergic receptor muscarinic 1 (CHRM1) small molecule agonists, cell-based qHTS assay (AID 1963589); also: nearly all actives have a fitted effect of over 35% in size
Summary of the method: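 Agonist-mode qHTS in CHO cells stably carrying human muscarinic M1. Intracellular calcium is tracked by fluorescence every second after compound transfer; each compound runs at 15 concentrations in three independent runs.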

[11] = molecular target: Beta-2 adrenergic receptor (Homo sapiens) (UniProt P07550); test: Adrenergic beta2 receptor (ADRB2) small molecule antagonists, cell-based qHTS assay (AID 1963592); also: series mostly up to about 92 µM; nearly all actives have a fitted effect of over 50% in size
Summary of the method: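 Cells (CHO, stable ADRB2 overexpression) incubated 18-20hr at 37C; compounds added from DMSO; agonist mix (1nM isoproterenol, 100uM IBMX, 25uM Ro-20-1724) added; 0.5hr RT; d2-cAMP and anti-cAMP-cryptate added; 1hr RT; 665/615 nm read.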

[12] = molecular target: Beta-2 adrenergic receptor (Homo sapiens) (UniProt P07550); test: Adrenergic beta2 receptor (ADRB2) small molecule agonists, cell-based qHTS assay (AID 1963593);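 also: CHO cells stably overexpressing human ADRB2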
Summary of the method: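 CHO cells stably over-expressing ADRB2 were plated overnight at 37C, then dosed with compounds plus a stimulation mix containing 100uM IBMX and 25uM Ro-20-1724 for 0.5hr at room temperature. cAMP was measured by HTRF competition, 1hr.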

[13] = molecular target: D(2) dopamine receptor (Homo sapiens) (UniProt P14416); test: Dopamine D2 receptor (DRD2) small molecule agonists, cell-based qHTS assay (AID 1963594); also: nearly all actives have a fitted effect of over 35% in size
Summary of the method: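 cAMP accumulation in DRD2-HEK293 cells measured by HTRF after 1 h detection; compounds added 10 min before NKH477 (200nM […]) forskolin-analogue stimulation, 30 min at room temperature, with Ro20-1724 present at 0.1 mM final.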

[14] = molecular target: D(2) dopamine receptor (Homo sapiens) (UniProt P14416); test: Dopamine D2 receptor (DRD2) small molecule antagonists, cell-based qHTS assay (AID 1963595; active = well fitted inhibition curve with a large enough effect in the signal ratio in the repeat runs, with a control signal flat; the % refers to the signal ratio; also: potency is read from the fitted curve at half-maximal effect)
Summary of the method: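 Stable D2 receptor HEK293 line, 24 h after seeding. Compound preincubated 10 min, then quinpirole (12 nM) with forskolin analogue NKH477 (200 nM), 30 min, room temperature. Detection by time-resolved FRET of cAMP.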

[15] = p53 small molecule agonists, cell-based qHTS assay: qHTS cell viability counter screen (AID 1963581); also: nearly all actives have a fitted effect of over 45% in size
Summary of the method: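 Cells: HCT-116 with p53 response element-driven beta-lactamase. Treatment: 16 h, 37 C, compounds in DMSO. Read: CellTiter-Glo luminescence after 30 min RT.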

[16] = molecular target: 5-hydroxytryptamine receptor 2A (Homo sapiens) (UniProt P28223); test: 5-hydroxytryptamine receptor 2A (HTR2A) small molecule agonists, cell-based qHTS assay (AID 1963587); also: nearly all actives have a fitted effect of over 30% in size
Summary of the method: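 Kinetic calcium-flux fluorescence (2 min, 1 sec intervals) after compound addition in agonist mode. HTR2A-CHO cells were cultured 18 h, then dye-loaded 1 h at 37 C.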

[17] = cAMP Responsive Elements (CRE) small molecule agonists, cell-based qHTS assay (AID 1963590)
Summary of the method: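 Agonist mode qHTS in CRE-bla HEK 293T cells: compounds dosed from DMSO for 3 h at 37 C/5% CO2, followed by LiveBLAzer B/G FRET substrate for 2 h at room temperature.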

[18] = cAMP Responsive Elements (CRE) small molecule antagonists, cell-based qHTS assay (AID 1963591; active = well fitted inhibition curve with a large enough effect in the signal ratio in the repeat runs, not every such curve was filed as active; the % refers to the signal ratio)
Summary of the method: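 Antagonist mode: test compounds are co-incubated with the adenylyl cyclase activator NKH477 (0.25 uM final) on CRE-bla HEK293T cells for 3 h at 37 °C, followed by LiveBLAzer substrate loading.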

[19] = p53 small molecule agonists, cell-based qHTS assay (AID 1963582; active = well fitted activation curve with a large enough effect in the signal ratio in the repeat runs, not every such curve was filed as active; the % refers to the signal ratio)
Summary of the method: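 Quantitative HTS in p53RE-bla cells: after a 5 h settling period, compounds delivered in DMSO were left on cells for 16 h at 37 C, and reporter induction was measured as fluorescence following 2 h substrate loading.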
% is scaled to controls: 0 for no effect and ±100 for the full control effect.

Chain of Muscarinic acetylcholine receptor M1 (Homo sapiens) (P11229 whole entry, looked up): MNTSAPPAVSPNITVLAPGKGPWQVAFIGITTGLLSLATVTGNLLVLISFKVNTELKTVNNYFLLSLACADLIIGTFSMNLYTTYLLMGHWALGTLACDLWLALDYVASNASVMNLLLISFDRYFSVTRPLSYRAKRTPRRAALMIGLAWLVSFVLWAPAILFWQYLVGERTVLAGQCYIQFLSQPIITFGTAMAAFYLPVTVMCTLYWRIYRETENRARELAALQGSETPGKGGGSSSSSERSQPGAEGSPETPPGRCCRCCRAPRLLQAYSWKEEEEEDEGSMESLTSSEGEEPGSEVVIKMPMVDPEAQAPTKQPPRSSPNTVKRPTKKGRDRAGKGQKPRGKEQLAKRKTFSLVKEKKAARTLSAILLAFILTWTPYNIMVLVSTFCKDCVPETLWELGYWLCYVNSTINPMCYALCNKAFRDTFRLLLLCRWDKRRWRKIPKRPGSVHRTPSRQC
Chain of D(2) dopamine receptor (Homo sapiens) (P14416 whole entry, looked up): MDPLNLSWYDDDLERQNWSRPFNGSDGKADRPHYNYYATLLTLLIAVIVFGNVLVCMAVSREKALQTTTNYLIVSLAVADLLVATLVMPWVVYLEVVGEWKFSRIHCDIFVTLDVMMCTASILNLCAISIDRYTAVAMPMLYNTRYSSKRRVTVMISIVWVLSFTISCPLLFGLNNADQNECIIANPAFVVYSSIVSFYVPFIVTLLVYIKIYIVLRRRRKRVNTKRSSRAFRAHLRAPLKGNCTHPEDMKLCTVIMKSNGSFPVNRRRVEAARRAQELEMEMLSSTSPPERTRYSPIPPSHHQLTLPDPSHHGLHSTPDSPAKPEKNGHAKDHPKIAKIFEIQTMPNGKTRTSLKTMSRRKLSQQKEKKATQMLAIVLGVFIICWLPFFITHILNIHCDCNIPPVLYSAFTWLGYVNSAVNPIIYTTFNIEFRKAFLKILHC
Chain of Beta-2 adrenergic receptor (Homo sapiens) (P07550 whole entry, looked up): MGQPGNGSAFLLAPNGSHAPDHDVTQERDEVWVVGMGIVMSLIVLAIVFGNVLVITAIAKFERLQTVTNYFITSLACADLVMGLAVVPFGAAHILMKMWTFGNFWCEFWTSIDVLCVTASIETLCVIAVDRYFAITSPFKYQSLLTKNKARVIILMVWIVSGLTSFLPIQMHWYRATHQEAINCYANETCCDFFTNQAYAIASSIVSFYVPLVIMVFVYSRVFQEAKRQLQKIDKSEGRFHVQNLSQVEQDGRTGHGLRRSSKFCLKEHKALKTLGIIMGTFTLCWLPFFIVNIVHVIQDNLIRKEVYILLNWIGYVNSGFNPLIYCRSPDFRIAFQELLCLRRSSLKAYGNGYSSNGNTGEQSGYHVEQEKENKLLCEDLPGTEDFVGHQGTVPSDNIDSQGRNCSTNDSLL
Chain of Gonadotropin-releasing hormone receptor (Homo sapiens) (P30968 whole entry, looked up): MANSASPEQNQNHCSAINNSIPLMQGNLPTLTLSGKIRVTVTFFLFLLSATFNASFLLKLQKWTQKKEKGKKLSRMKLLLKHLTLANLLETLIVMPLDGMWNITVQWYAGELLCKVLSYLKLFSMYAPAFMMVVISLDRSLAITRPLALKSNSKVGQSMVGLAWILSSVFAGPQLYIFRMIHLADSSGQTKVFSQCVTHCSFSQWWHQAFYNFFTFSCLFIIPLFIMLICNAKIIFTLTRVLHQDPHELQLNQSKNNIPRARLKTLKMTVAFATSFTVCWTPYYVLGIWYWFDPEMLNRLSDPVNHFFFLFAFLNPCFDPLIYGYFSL
Chain of 5-hydroxytryptamine receptor 2A (Homo sapiens) (P28223 whole entry, looked up): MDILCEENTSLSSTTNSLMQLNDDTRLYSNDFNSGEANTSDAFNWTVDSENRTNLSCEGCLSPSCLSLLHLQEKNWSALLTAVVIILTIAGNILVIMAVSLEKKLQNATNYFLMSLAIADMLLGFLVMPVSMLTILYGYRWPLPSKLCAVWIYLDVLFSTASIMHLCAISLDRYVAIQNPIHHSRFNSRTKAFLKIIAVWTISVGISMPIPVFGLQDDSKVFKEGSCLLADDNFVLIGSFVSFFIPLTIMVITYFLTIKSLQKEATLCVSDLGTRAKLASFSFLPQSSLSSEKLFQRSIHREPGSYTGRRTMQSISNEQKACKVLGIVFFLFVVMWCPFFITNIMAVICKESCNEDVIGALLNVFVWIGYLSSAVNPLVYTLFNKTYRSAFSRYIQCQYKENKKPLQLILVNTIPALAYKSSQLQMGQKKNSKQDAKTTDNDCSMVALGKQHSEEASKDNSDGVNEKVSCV
Chain of KiSS-1 receptor (Homo sapiens) (Q969F8 whole entry, looked up): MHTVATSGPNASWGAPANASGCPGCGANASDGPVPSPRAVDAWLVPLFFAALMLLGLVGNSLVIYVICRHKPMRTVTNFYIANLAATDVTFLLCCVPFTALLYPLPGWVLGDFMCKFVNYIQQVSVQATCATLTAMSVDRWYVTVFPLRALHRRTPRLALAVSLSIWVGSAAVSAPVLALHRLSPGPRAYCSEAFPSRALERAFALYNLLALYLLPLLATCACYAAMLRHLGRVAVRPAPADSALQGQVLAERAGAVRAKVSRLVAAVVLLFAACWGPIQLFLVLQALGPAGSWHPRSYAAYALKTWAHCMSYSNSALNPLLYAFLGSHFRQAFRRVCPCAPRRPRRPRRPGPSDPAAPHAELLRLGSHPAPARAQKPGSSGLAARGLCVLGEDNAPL

CN(c1nccc(=O)[nH]1)C1CCN(c2nc3ccccc3n2Cc2ccc(F)cc2)CC1
inactive: Potency [1] | Potency [2] | Potency [3] | Potency [4] | Potency [5] | Potency [6] | Potency [7] | Potency [8] | Potency [9] | Potency [10] | Potency [11] | Potency [12] | Potency [13] | Potency [14]

COc1nc(C)nc(N)n1
inactive: Potency [1] | Potency [2] | Potency [3] | Potency [4] | Potency [5] | Potency [6] | Potency [15] | Potency [8] | Potency [16] | Potency [9] | Potency [10] | Potency [17] | Potency [18] | Potency [11] | Potency [12] | Potency [14]

CCOCC(C)O (configuration not stated)
inactive: Potency [1] | Potency [2] | Potency [3] | Potency [4] | Potency [5] | Potency [6] | Potency [7] | Potency [8] | Potency [16] | Potency [9] | Potency [10] | Potency [17] | Potency [11] | Potency [12] | Potency [13] | Potency [14]

CC(C)c1ccccc1C(C)C
inactive: Potency [1] | Potency [2] | Potency [3] | Potency [4] | Potency [5] | Potency [6] | Potency [15] | Potency [19] | Potency [8] | Potency [16] | Potency [9] | Potency [10] | Potency [18] | Potency [11] | Potency [12] | Potency [13] | Potency [14]

O=C(Nc1cccc(Cl)c1)OCC#CCCl
inactive: Potency [3] | Potency [4] | Potency [5] | Potency [6] | Potency [7] | Potency [8] | Potency [16] | Potency [9] | Potency [10] | Potency [11] | Potency [12] | Potency [13] | Potency [14]
active: Potency [1] 17.2 µM | Potency [2] 12.2 µM

Cn1cnc2c(=O)[nH]c(N)nc21
inactive: Potency [1] | Potency [2] | Potency [3] | Potency [4] | Potency [5] | Potency [6] | Potency [15] | Potency [8] | Potency [16] | Potency [10] | Potency [17] | Potency [18] | Potency [11] | Potency [12] | Potency [13] | Potency [14]

C1CCCCCCCCCCC1
inactive: activity change, negative = cytotoxicity [1] 0.761% [at 19 µM] | activity, positive = activation [2] -8.94% [at 19 µM] | activity change [3] -0.293% [at 11.8 µM, active compounds read high] | activation [4] 1.26% [at 15.8 µM] | activation [5] -0.978% [at 11.8 µM] | activity change, negative = cytotoxicity [7] 0.482% [at 13.5 µM] | activity change, negative = cytotoxicity [15] 9.85% [at 13.5 µM] | activity, negative = inhibition [8] -15.5% [at 12.7 µM] | activation [16] -0.851% [at 15.9 µM] | activity, negative = inhibition [9] 10.4% [at 12.6 µM] | activation [10] -0.458% [at 15.8 µM] | activation [17] -0.929% [at 19 µM] | activity change, negative = inhibition [18] -1.59% [at 18.9 µM] | activation [13] -2.66% [at 19 µM] | activity change, negative = inhibition [14] -0.815% [at 18.9 µM]

Cc1c(Cl)cccc1Cl
inactive: Potency [1] | Potency [2] | Potency [3] | Potency [4] | Potency [5] | Potency [7] | Potency [15] | Potency [8] | Potency [16] | Potency [10] | Potency [17] | Potency [18] | Potency [11] | Potency [12] | Potency [13] | Potency [14]

Cc1c(O)cccc1O
inactive: Potency [1] | Potency [2] | Potency [3] | Potency [4] | Potency [5] | Potency [6] | Potency [15] | Potency [16] | Potency [9] | Potency [10] | Potency [17] | Potency [18] | Potency [11] | Potency [12] | Potency [13] | Potency [14]

O/N=C/C=N/O
inactive: Potency [1] | Potency [2] | Potency [3] | Potency [4] | Potency [5] | Potency [7] | Potency [15] | Potency [8] | Potency [16] | Potency [9] | Potency [10] | Potency [17] | Potency [18] | Potency [11] | Potency [12] | Potency [13] | Potency [14]

OC/C(Br)=C(\Br)CO
inactive: Potency [1] | Potency [2] | Potency [3] | Potency [4] | Potency [5] | Potency [6] | Potency [8] | Potency [16] | Potency [9] | Potency [17] | Potency [11] | Potency [13] | Potency [14]

S=C([S-])NCCNC(=S)[S-].S=C([S-])NCCNC(=S)[S-].[Mn+2].[Zn+2]
inactive: Potency [1] | Potency [2] | Potency [3] | Potency [4] | Potency [5] | Potency [7] | Potency [15] | Potency [8] | Potency [16] | Potency [9] | Potency [17] | Potency [11] | Potency [13]

N#CSCSc1nc2ccccc2s1
inactive: Potency [3] | Potency [4] | Potency [5] | Potency [6] | Potency [15] | Potency [8] | Potency [16] | Potency [9] | Potency [10] | Potency [13]
active: Potency [1] 13.7 µM | Potency [2] 9.69 µM | Potency [14] 54.5 µM

O=C(O)c1ccccc1-c1ccc(C(F)(F)F)cc1
inactive: Potency [1] | Potency [2] | Potency [3] | Potency [4] | Potency [5] | Potency [7] | Potency [15] | Potency [8] | Potency [16] | Potency [9] | Potency [10] | Potency [17] | Potency [11] | Potency [12] | Potency [14]

CCCCOc1ccc(CC(=O)NO)cc1
inactive: Potency [1] | Potency [2] | Potency [3] | Potency [4] | Potency [5] | Potency [6] | Potency [8] | Potency [16] | Potency [9] | Potency [10] | Potency [17] | Potency [18] | Potency [11] | Potency [12] | Potency [13]
